Drawing on PubChem BioAssay (Tox21), this text covers Potency, outcome and activity change, positive = activation for eight compounds.

Experiment [1] can be described thus: qHTS assay to identify small molecule antagonists of the estrogen related receptor (ERR) signaling pathway from Tox21 library - cell viability counter screen (AID 1224834). Note: nearly all actives have a fitted effect of over 30% in size. The method, boiled down:
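Counter screen run in ERR cells (2,000 cells/well): cells pre-incubated 6 h, then treated with compounds for 17.5 h at 37 C. Fluorescence was read 30 min after CellTiter-Fluor addition.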

Experiment [2] addresses Luciferin 4-monooxygenase (Photinus pyralis) (UniProt P08659). In words: qHTS assay to identify small molecule inhibitors of firefly luciferase (AID 1224835). Note: nearly all actives have a fitted effect of over 25% in size. In short, it runs like this: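 Biochemical qHTS: compounds run as interplate titrations against purified firefly enzyme, with D-luciferin and ATP each at its KM concentration. Light output recorded by CCD imaging.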
(In general: In qHTS, concentration-response curves come from the screen itself.)

A short description of experiment [3]: qHTS assay to identify small molecule agonists of the constitutive androstane receptor (CAR) signaling pathway - cell viability counter screen (AID 1224836). Note: nearly all actives have a fitted effect of over 45% in size. In short, it runs like this:
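Cells were seeded and incubated 4 hrs. Compounds were added across 15 concentrations together with PK11195 at 0.75 uM final. Plates were incubated 23 hrs at 37 C. CellTiter-Fluor was added and fluorescence measured.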

Experiment [4] is described as follows: qHTS assay to identify small molecule antagonists of the constitutive androstane receptor (CAR) signaling pathway - cell viability counter screen (AID 1224837). Note: nearly all actives have a fitted effect of over 45% in size. In short, it runs like this:
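CITCO at 50 nM final was added alongside compounds (15 concentrations) to double-stable hCAR/CYP2B6-2.2kb HepG2 cells. Following 23 hr at 37 C, cell viability was quantified by CellTiter-Fluor fluorescence intensity.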

Experiment [5] in a line: qHTS assay to identify small molecule antagonists of the estrogen related receptor signaling pathway with the pleiotropic PPARgamma coactivator (PGC) from Tox21 10K library - cell viability counter screen (AID 1224840; active = well fitted cell-killing curve with a large enough effect in the repeat runs, not every such curve was filed as active; note: nearly all actives have a fitted effect of over 40% in size). The method, boiled down: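 Readout: fluorescence intensity from CellTiter-Fluor after 30 min at 37 C/5% CO2. Preceded by 17.5 h treatment of PGC/ERR cells with DMSO-dissolved compounds, added 6 h post-seeding.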

Experiment [6] in a line: qHTS assay to identify small molecule antagonists of the estrogen related receptor signaling pathway with the pleiotropic PPARgamma coactivator (PGC) from Tox21 10K library (AID 1224841; call rule not given here; note: actives are mostly falling curves and most rising ones were filed inactive; nearly all actives have a fitted effect of over 50% in size). The method, boiled down: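 One-Glo luminescence, measured after half an hour at room temperature, quantified reporter output of PGC/ERR cells. These had been plated at 2,000 per well, incubated 6 h, dosed with compounds in DMSO, then kept 18 h at 37 C.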

Experiment [7] is described as follows: qHTS assay to identify small molecule agonists of the estrogen related receptor signaling pathway with the pleiotropic PPARgamma coactivator (PGC) from Tox21 10K library (AID 1224842). Note: nearly all actives have a fitted effect of over 15% in size. The method, boiled down:
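PGC/ERR reporter cell line, 2,000 cells per well, incubated 6 h at 37 C before 23 nL compound in DMSO was added. After 18 h at 37 C, One-Glo luminescence read following 30 min at room temperature.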

For experiment [8], the target named is Thyrotropin receptor (Homo sapiens) (UniProt P16473). Nature of the experiment: qHTS assay to identify small molecule agonists of the thyroid stimulating hormone receptor (TSHR) signaling pathway (AID 1224843; calls by dose curve; note: nearly all actives have a fitted effect of over 45% in size). The method, boiled down:
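HEK293/TSHR, 800 cells/well; cpd 30 min RT; add cAMP-d2 + anti-cAMP-cryptate, 1 h RT; fluorescence read on plate reader. 15-pt titration, n=3.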

A short description of experiment [9]: qHTS assay to identify small molecule agonists of the hypoxia (HIF-1) signaling pathway - cell viability counter screen (AID 1224844; calls by dose curve; note: nearly all actives have a fitted effect of over 50% in size). In short, it runs like this: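 In this counter screen, HRE-bla ME-180 cell viability after 17 hrs of compound exposure at 37C was read by CellTiter-Glo luminescence, multiplexed with the beta-lactamase reporter measurement.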

Experiment [10] in a line: qHTS assay to identify small molecule agonists of H2AX (AID 1224845; active = well fitted activation curve with a large enough effect in the signal ratio in the repeat runs, not every such curve was filed as active; the % refers to the signal ratio; note: potency is the fitted concentration of half-maximal effect). The method, boiled down: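 Wild-type CHO-K1 cells, plated overnight, exposed 3hr at 37C to 15 concentrations (0.76% DMSO final). Lysed, then HTRF anti-pH2AX (S139) cryptate and anti-H2AX-d2 antibodies, 24 hr room temperature; 665/620 nm emission read.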
Experiment [11] can be described thus: qHTS assay to identify small molecule agonists of the hypoxia (HIF-1) signaling pathway (AID 1224846; active = well fitted activation curve with a large enough effect in the signal ratio in the repeat runs, not every such curve was filed as active; the % refers to the signal ratio). The method, boiled down:
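ME-180 HRE-bla reporter cells; compounds in DMSO, 17 h at 37C; read-out beta-lactamase via CCF4-AM FRET.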

Experiment [12] is described as follows: qHTS assay to identify small molecule agonists of H2AX - cell viability counter screen (AID 1224847; calls by dose curve; note: top concentration of the series differs between compounds; nearly all actives have a fitted effect of over 30% in size). In short, it runs like this: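 Cytotoxicity counter screen in wild-type CHO-K1 cells: a 3 hr compound treatment at 37C across 15 concentrations, followed by CellTiter-Glo luminescence to gauge viable cells.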
Experiment [13] can be described thus: qHTS assay to identify small molecule antagonists of the estrogen related receptor (ERR) signaling pathway from Tox21 library (AID 1224848). Note: nearly all actives have a fitted effect of over 50% in size. The method, boiled down: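 Compounds dissolved in DMSO are pin-transferred onto ERR reporter cells (2,000 per well) that have settled for 6 h at 37 C. Plates then incubate 18 h at 37 C before ONE-Glo luciferase reagent and a luminescence read 30 min later.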

The nature of experiment [14]: qHTS assay to identify small molecule agonists of the estrogen related receptor (ERR) signaling pathway from Tox21 library (AID 1224849; calls by dose curve; note: nearly all actives have a fitted effect of over 15% in size). The note with it: ERR reporter cell line, ONE-Glo luciferase, 18 h; at 92.4 µM (top of the series) unless noted. In short, it runs like this: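 Luciferase activity in ERR pathway reporter cells served as the agonist readout; exposure lasted 18 h at 37 C, with ONE-Glo detection after 30 min at room temperature.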

A short description of experiment [15]: qHTS RealTime-Glo MT Cell Viability Assay in HepG2 cells - 24 hour (AID 1224867). Note: nearly all actives have a fitted effect of over 50% in size. The method, boiled down:
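HepG2 cells (600/well) were dispensed with RealTime-Glo reagents, incubated 5 h at 37 °C, then treated with compounds in DMSO for up to 40 h. Nonlytic NanoLuc luminescence reflecting viable cells was read at each stated time point.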

Experiment [16] can be described thus: qHTS RealTime-Glo MT Cell Viability Assay in HEK293 cells - 32 hour (AID 1224868). The method, boiled down: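 HEK293 cells seeded with NanoLuc/prosubstrate reagent, rested 5 h at 37 C, then dosed and kept at 37 C up to 40 h. Nonlytic real-time luminescence from viable cells read at 0, 8, 16, 24, 32 and 40 h.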
Experiment [17] is described as follows: A CellTox Green Cytotoxicity Assay to monitor cytotoxicity in HEK293 cells - 0 hour (AID 1224869). Note: nearly all actives have a fitted effect of over 50% in size. The method, boiled down:
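Real-time, in one plate: 600 HEK293 cells/well with dead-cell DNA dye, pinned compound after 5 h, 37 C incubation over 40 h; viable cells give no appreciable fluorescence.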

Experiment [18] is described as follows: qHTS RealTime-Glo MT Cell Viability Assay in HepG2 cells - 40 hour (AID 1224870). Note: nearly all actives have a fitted effect of over 50% in size. The method, boiled down: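 HepG2 cells (600/well) mixed with RealTime-Glo MT reagent, settled 5 h at 37 C/5% CO2 before compound addition. Nonlytic NanoLuc luminescence from viable-cell prosubstrate reduction read repeatedly during 40 h treatment at 37 C.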
In experiment [19] the target is Nuclear receptor subfamily 1 group I member 3 (Homo sapiens) (UniProt Q14994). In words: qHTS assay to identify small molecule agonists of the constitutive androstane receptor (CAR) signaling pathway (AID 1224839). Note: nearly all actives have a fitted effect of over 15% in size. The method, boiled down:
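Cells were plated and incubated 4 hrs, then dosed with compounds at 15 concentrations. PK11195 was added to 0.75 uM final. After 24 hrs at 37 C, luciferase luminescence was measured.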

Experiment [20] shares this target. Nature of the experiment: qHTS assay to identify small molecule antagonists of the constitutive androstane receptor (CAR) signaling pathway (AID 1224838). Note: nearly all actives have a fitted effect of over 40% in size. The method, boiled down:
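Inhibition of CITCO-driven (50 nM final) CYP2B6 reporter expression is measured in HepG2 cells stably carrying hCAR. Fifteen compound concentrations are applied for 24 h at 37 C, followed by luciferase luminescence.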

Unmarked numbers belong to inactive results. Inconclusive results are not listed. The source made the active and inactive calls. Unless noted, calls come from the whole dose curve; as a rule, active = well fitted curve in the direction sought with a large enough effect in the repeat runs; inconclusive = weak or mixed curves; inactive = no such curve, though single readings can be large; an effect the other way counts as inactive or inconclusive.
% is set by controls: 0 for no effect and ±100 for the full control effect.

Sequence of Nuclear receptor subfamily 1 group I member 3 (Homo sapiens) (Q14994 whole entry, looked up): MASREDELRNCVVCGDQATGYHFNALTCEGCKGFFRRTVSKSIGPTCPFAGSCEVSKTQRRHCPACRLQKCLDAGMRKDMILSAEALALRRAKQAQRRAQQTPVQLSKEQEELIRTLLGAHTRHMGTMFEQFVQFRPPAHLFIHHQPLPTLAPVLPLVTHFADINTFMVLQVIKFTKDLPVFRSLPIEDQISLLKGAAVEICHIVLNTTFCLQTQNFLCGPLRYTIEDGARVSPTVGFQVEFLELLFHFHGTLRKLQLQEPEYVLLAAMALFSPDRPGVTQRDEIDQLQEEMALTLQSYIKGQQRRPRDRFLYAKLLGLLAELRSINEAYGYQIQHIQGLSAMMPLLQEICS
Sequence of Luciferin 4-monooxygenase (Photinus pyralis) (P08659 whole entry, looked up): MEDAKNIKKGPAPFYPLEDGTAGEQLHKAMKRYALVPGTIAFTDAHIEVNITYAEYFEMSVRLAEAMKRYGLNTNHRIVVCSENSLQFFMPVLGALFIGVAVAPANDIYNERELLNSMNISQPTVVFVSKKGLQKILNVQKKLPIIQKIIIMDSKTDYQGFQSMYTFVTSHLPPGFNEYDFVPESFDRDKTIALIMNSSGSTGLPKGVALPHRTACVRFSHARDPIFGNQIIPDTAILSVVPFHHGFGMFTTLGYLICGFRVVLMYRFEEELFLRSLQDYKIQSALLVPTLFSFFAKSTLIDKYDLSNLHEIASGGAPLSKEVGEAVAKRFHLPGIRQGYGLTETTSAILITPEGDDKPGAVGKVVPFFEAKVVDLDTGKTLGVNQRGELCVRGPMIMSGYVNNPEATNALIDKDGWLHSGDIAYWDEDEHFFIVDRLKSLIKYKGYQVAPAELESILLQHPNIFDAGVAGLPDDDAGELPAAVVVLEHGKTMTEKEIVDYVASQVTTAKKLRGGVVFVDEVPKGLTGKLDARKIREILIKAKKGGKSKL
Sequence of Thyrotropin receptor (Homo sapiens) (P16473 whole entry, looked up): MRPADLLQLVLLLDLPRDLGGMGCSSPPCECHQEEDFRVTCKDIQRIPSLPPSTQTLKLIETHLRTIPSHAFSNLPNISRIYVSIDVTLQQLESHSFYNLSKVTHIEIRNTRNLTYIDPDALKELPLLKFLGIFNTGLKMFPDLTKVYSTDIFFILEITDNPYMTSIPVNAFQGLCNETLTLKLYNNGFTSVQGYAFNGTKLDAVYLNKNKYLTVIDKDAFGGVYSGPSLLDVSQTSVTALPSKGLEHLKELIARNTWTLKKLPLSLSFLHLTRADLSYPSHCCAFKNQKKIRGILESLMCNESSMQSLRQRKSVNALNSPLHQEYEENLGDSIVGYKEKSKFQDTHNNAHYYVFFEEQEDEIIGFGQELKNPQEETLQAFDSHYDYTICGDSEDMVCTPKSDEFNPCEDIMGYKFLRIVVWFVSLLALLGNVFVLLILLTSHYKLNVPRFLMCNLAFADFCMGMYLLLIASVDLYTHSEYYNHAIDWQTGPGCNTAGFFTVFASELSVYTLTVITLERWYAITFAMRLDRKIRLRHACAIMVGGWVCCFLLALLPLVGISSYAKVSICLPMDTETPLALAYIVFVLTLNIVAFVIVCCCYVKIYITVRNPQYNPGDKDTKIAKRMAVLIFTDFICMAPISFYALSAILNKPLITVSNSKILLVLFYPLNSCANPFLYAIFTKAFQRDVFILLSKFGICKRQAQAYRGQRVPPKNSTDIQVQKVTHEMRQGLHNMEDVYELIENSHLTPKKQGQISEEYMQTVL

Regarding `O=[N+]([O-])c1nccn1CO[C@@H](CO)[C@H](O)CO`, the Potency result in experiment [1], in [2], in experiment [3], in [4], in experiment [5] and in experiment [6] was “inactive” in each case. Besides, the Potency result in experiment [7], in experiment [8], in [9], in experiment [10], in experiment [12] and in experiment [13] was “inactive” each time. The Potency result in experiment [15], in experiment [16], in experiment [17] and in experiment [18] was “inactive” each time. Moreover, in experiment [11], the result was inactive. In addition, the activity change, positive = activation in [14] is 7.4% [at 42.5 µM].
With `C/C(=N\O)[C@@H](C)NCC(C)(C)CN[C@H](C)/C(C)=N/O`, the Potency entry in experiment [1], in [2], in experiment [3], in experiment [4], in [5] and in [9] was “inactive” in each case. In addition, the Potency result in [10], in experiment [12], in experiment [15], in experiment [16], in experiment [17] and in [18] was “inactive” each time. Further, the compound was called inactive in experiment [11].
Take `CN1C(=O)CC(c2ccccc2)C1=O` (centres undefined): the Potency result in experiment [1], in experiment [2], in experiment [3], in experiment [4], in [19] and in experiment [5] was “inactive” throughout. Also, the Potency entry in experiment [8], in experiment [9], in experiment [10], in [12], in experiment [15] and in experiment [16] was “inactive” throughout. Also, the Potency entry in experiment [17] was “inactive”.
For the compound `CCN(O)CC`, the Potency entry in experiment [1], in experiment [2], in experiment [3], in experiment [20], in experiment [19] and in experiment [5] was “inactive” in each case. Moreover, the Potency result in experiment [9], in experiment [10], in [12], in [15], in experiment [16] and in experiment [17] was “inactive” throughout. Further, the Potency result in [18] is “inactive”. Further, the compound was called inactive in [11].
On to `COC(=O)N[C@H](C(=O)N[C@@H](Cc1ccccc1)[C@@H](O)CN(Cc1ccc(-c2ccccn2)cc1)NC(=O)[C@@H](NC(=O)OC)C(C)(C)C)C(C)(C)C`, for which the Potency entry in experiment [1], in experiment [2], in experiment [3], in [19], in experiment [5] and in experiment [8] was “inactive” throughout. In addition, the Potency result in [9], in experiment [12], in [15], in experiment [16] and in experiment [17] was “inactive” throughout. Further, in experiment [10], the Potency was 24.7 µM (active). Besides, the result in experiment [11] was inactive.
For the compound `CN1CCN(N)CC1`, the Potency entry in [1], in experiment [2], in experiment [3], in experiment [20], in experiment [19] and in experiment [5] was “inactive” throughout. Besides, the Potency result in experiment [8], in experiment [9], in experiment [10], in experiment [12], in [16] and in experiment [17] was “inactive” in each case.
As to `COc1ccccc1N1CCN(CCCNc2cc(=O)n(C)c(=O)n2C)CC1`, the Potency entry in experiment [1], in [2], in experiment [3], in experiment [20], in experiment [19] and in [5] was “inactive” throughout. The Potency result in [6], in experiment [7], in [8], in experiment [9], in [10] and in [12] was “inactive” in each case. The Potency entry in experiment [13], in [15], in experiment [16], in experiment [17] and in experiment [18] was “inactive” each time. Also, the activity change, positive = activation in experiment [14] is 3.63% [at 42.5 µM].
Regarding `CC(C)C(=O)OCC(C)(C)C(O)C(C)C` (centres undefined), the Potency entry in experiment [1], in experiment [2], in [3], in [4], in experiment [5] and in experiment [9] was “inactive” throughout. For the same compound, the Potency entry in experiment [10], in experiment [12], in experiment [15], in experiment [16], in experiment [17] and in [18] was “inactive” each time. The compound was classed as inactive in experiment [11].
